# Only some compounds are listed: those with a hit (about 12% of all), similar ones and a draw of the others.
# USP17 inh – inhibitors of human USP17 deubiquitinase | purified USP17, Ub-rhodamine cleavage fluorescence, 3 h | inhibition, % at 50 µM | 47,000 compounds, 6.5% hits | AID 1645855, 2021
# Target sequence (A8MUK1 whole entry, looked up): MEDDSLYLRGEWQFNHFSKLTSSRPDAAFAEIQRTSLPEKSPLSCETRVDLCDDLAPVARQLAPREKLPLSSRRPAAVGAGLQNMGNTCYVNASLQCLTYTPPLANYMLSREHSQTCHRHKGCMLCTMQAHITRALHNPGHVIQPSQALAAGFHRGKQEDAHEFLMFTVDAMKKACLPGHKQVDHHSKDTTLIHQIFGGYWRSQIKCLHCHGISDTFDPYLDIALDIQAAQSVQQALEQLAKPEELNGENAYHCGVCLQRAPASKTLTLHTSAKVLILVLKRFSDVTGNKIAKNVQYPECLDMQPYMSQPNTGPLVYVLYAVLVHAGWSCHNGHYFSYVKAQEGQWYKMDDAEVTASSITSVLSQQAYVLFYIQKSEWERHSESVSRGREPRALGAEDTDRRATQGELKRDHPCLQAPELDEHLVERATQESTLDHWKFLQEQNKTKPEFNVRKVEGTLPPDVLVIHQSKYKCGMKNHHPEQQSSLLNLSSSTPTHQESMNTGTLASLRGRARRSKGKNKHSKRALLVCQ
# USP30 inh – inhibitors of human USP30 deubiquitinase | 47,000 compounds, 5.3% hits | purified USP30, Ub-rhodamine cleavage fluorescence | inhibition, % at 25 µM | AID 1645860, 2021
# USP28 inh – inhibitors of human USP28 deubiquitinase; purified USP28, Ub-rhodamine cleavage fluorescence, 30 min; 47,000 compounds, 3% hits; inhibition, % at 25 µM; AID 1645857, 2021
# OTUD3 block – inhibitors of human OTUD3 deubiquitinase; OTU domain-containing protein 3 (Homo sapiens), Q5T2D3; purified OTUD3, Ub-rhodamine fluorescence, 2 h; inhibition, % at 25 µM; 47,000 compounds, 0.7% hits; AID 1645858, 2021
# * marks the source's active call; other numbers are inactive results; i = inactive; x = no result given. No stated cut-off is given here; in the data, active means inhibition above about 30%; inactive means the rest.
SMILES,USP17 inh,USP30 inh,USP28 inh,OTUD3 block
CCc1csc(-c2cn(CC(=O)Nc3cc(C)ccc3C)cn2)n1,49*,-66,-2,0
O=C(Cn1cnc2ccccc2c1=O)NC1CCCC1,-1,-8,-3,-7
Cc1ccc(C(=O)Nc2ncn(CC(=O)Nc3ccccc3)n2)cc1,25,41*,21,5
CC(=O)c1ccc(NC(=O)CN2CCC(c3nnc(C)s3)CC2)cc1,1,0,5,5
CCCCNC(=O)c1cccc(Nc2cc(C)nc3nc(-c4cccnc4)nn23)c1,32*,38*,-2,-5
OC(CN1CCN(c2ccc(F)cc2)CC1)c1ccc2c(c1)CCN2 (stereo not drawn),58*,61*,17,13
Cc1cc(NC(=O)c2cc(-c3cccnc3)n[nH]2)ccc1Br,33*,68*,48*,18
Cc1ccccc1NC(=O)Cn1c(N2CCOCC2)nc2cc(C)n(C)c2c1=O,36*,62*,10,15
O=C(COC(=O)c1ccccc1NC(=O)c1ccc(Oc2ccccc2)cc1)c1ccc2c(c1)OCO2,-3,-3,-3,-2
CCOc1ccccc1NC(=O)Cn1c(=O)n(CCCCC(=O)NCc2ccccc2OC)c(=O)c2ccccc21,2,-2,-4,-3
Nc1c(-c2ccccn2)nsc1C(=O)N1CCN(c2ccccn2)CC1,5,21,-6,0
CC(=O)Nc1cc(-c2cccc(O)c2)cn2c(-c3cnn(C)c3)cnc12,61*,36*,13,-1
O=C(N[C@H]1C[C@@H]2C[C@H]1N(S(=O)(=O)c1cc(F)cc(F)c1)C2)c1ccccc1,2,10,0,4
O=C(c1ccco1)N1CCN(c2ncc3c(=O)n(C4CCCC4)c(=O)[nH]c3n2)CC1,2,-7,-14,-9
CCOC(=O)C1CCN(C(=O)Cn2c(=O)cc(C)c3c(-c4ccccc4)nn(-c4ccccc4)c32)CC1,10,34*,-7,-3
Cc1ccccc1NC(=O)CNc1nc(Nc2ccccc2)nc(Nc2ccccc2)n1,65*,-3,-4,-2
CC(C)=CCc1cc(OC2OC(CO)C(O)C(O)C2O)ccc1O (stereo not drawn),5,6,0,-4
CCOc1ccc(N(C(=O)CCN2CCc3ccccc32)C(C(=O)NCc2ccccc2)c2ccc(OC)cc2)cc1 (stereo not drawn),-2,-5,1,2
Cc1csc(-c2[nH]ncc2-c2ccsc2)n1,13,24,34*,11
O=C(Nc1cc(F)c2nc(N3CCOCC3)ccc2c1)C1CC1,76*,-11,18,6
CSc1cccc(C(=O)Nc2ccc(-c3nc4ccccc4[nH]3)cc2)c1,63*,32*,20,-3
N#Cc1ccc(/C=C/c2nc3ccccc3n2Cc2ccc(F)cc2)cc1,3,-41,-8,-20
N#Cc1ccccc1NC(=O)COC(=O)Cc1c[nH]c2ccccc12,-11,-91,-12,-12
Cc1sc2ccn(C)c(=O)c2c1C(=O)NC1CCCC1,62*,3,28,9
Cc1sc2ncnc(OCc3ccc(F)cc3Cl)c2c1C,14,-5,58*,13
SMILES,USP17 inh,USP30 inh,USP28 inh,OTUD3 block
Cc1nc(-c2cc(C)[nH]n2)cc(C2CCN(S(=O)(=O)N(C)C)CC2)n1,-1,-3,1,-1
Cn1nc(-c2ccccc2F)c2cc(C(=O)NCCc3ccc(S(N)(=O)=O)cc3)sc21,10,32*,22,1
CC(=O)Nc1ccc(SCC(=O)c2cc(C)n(CC3COc4ccccc4O3)c2C)cc1 (stereo not drawn),-27,-58,-19,-18
CC(NC(=O)c1ccc(-c2nnc(-c3ccccc3)o2)cc1)c1ccc(S(C)(=O)=O)cc1 (stereo not drawn),71*,41*,23,36*
O=C(NC1CCCCC1)c1ccccc1N1C(=O)[C@@H]2Cc3c([nH]c4ccccc34)C(c3ccc(F)cc3)N2C1=O (stereo partly drawn),x,-278,-72,-40
Cc1noc(-c2cccnc2-n2ncc(C(=O)NCc3ccccc3Cl)c2C)n1,-1,16,0,1
O=c1c2c(ccn1Cc1nc(C3CC3)no1)ccn2Cc1cccnc1,8,10,31*,8
COc1ccc(CNC(=O)COc2ccccc2-c2nnc(-c3ccccc3)o2)cc1,-6,-17,-4,-3
COC(=O)c1ccc(NS(=O)(=O)c2c[nH]c3ccc([N+](=O)[O-])cc23)cc1,45*,28,14,2
CC(C)Cn1nc(C(=O)N(CCc2cccs2)Cc2cccs2)c2ccccc2c1=O,33*,28,15,7
O=C(Nc1ccccc1Cl)c1ncoc1-c1cccs1,-12,3,0,-7
Cc1ccc(NC(=O)C2C3C=CC4(O3)C2C(=O)N(CCCN2CCN(Cc3ccccc3)CC2)C4C(=O)NC2CCCCC2)cc1C (stereo not drawn),-4,-1,0,-4
CC(=O)Nc1ccc(NC(=O)c2sc3nc(-c4cccc([N+](=O)[O-])c4)cn3c2C)cc1,20,-1,0,8
Cc1ccc2c(c1)-c1onc(C(=O)NCCc3c[nH]c4ccccc34)c1CO2,33*,-37,7,-4
Cc1ccc(S(=O)(=O)N2CCC(C(=O)OCC(=O)Nc3ccc(OC(F)(F)F)cc3)CC2)cc1C,31*,43*,13,27
COc1ccc(CC(=O)N2Cc3c(CN4CCCCC4)nn(C)c3C2)cc1,-8,0,2,2
O=C(CCc1nc2sc3c(c2c(=O)[nH]1)CCCC3)NCc1ccc(C(F)(F)F)cc1,-3,-10,-2,0
COc1ccc2c(c1)CC(C(=O)NCc1ccccc1)CO2 (stereo not drawn),6,4,6,0
CCCCN1CCN(c2ccc3c(c2)OCO3)C1=O,10,12,37*,15
CCN1CCc2nc(NC(=O)COc3ccc4ccccc4c3)sc2C1,-12,-26,-4,-13
Cc1c(C(=O)Nc2ccc(F)cc2F)oc2ccc3c(c12)C(=O)CC1(CCCC1)O3,-25,-83,-31,-20
COc1cc(C2C(C(C)=O)N3c4cc(C)ccc4C=CC3C23C(=O)c2ccccc2C3=O)cc(OC)c1OC (stereo not drawn),-87,i,-116,-155
O=C(O)c1cccc(S(=O)(=O)NC2CCCc3ccccc32)c1 (stereo not drawn),-22,-29,-9,-4
Cc1ccc2c(c1)NC(CCC(=O)NCCc1ccc(Cl)cc1)=NS2(=O)=O,59*,59*,27,15
COc1cccc(NC(=O)c2cc(CN3CCCC3)on2)c1,-3,-15,21,-5
COc1ccc(NC(=O)CNC(=O)c2ccc3nc(-n4cccc4)sc3c2)cc1,31*,-45,17,32*
O=C1CCSc2ccc(S(=O)(=O)NCCC3=CCCCC3)cc2N1,0,9,2,-1
O=C(Nc1ccccc1)C1CCN(C(=O)c2cc(-c3ccncc3)n[nH]2)CC1,-2,-59,-1,-3

# Source: PubChem BioAssay (Buhrlage Lab, Dana-Farber Cancer Institute and Novartis Institutes for BioMedical Research (Cambridge, Mass))
